Screening data deposited in PubChem by National Center for Advancing Translational Sciences (NCATS).
Epigenetic derep – epigenetic control regulation, reporter derepression. murine LDR cells, GFP reporter derepression, 30 h. Potency, µM (doses to about 53.9 µM), without a hit: top-dose GFP activation, actives largely listed as activators. 0.2% of 280,000 active. AID 1865; further: % of control where 0% means no effect; nearly all actives have a fitted effect of over 60% in size
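Murine LDR cells bearing a silenced CMV-driven GFP reporter were exposed to compound for 30 h at 37 C. After PBS washes, GFP-positive cells (20-120 um objects) counted by laser-scanning microplate cytometry.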
Nrf2 inh – blocks Nrf2 signaling; A549 ARE-Fluc reporter, luciferase luminescence, 18-24 h; Potency, µM (highest dose often 46 µM), without a hit: at the top dose activity change, negative = inhibition, hits mostly inhibitors; 2.1% of 360,000 active; AID 504444; further: on the % scale 0 is the no-effect control and ±100 the full control effect; nearly all actives have a fitted effect of over 60% in size
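Concentration-response testing used A549 ARE_Fluc cells at 5000 cells/well. Following an 18-24 h compound incubation, viability was read by fluorescence (Ex 405/Em 525) and luciferase output by luminescence.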
A549 viability – counter-screen for Nrf2 inhibitors: cytotoxicity in A549 cells. A549 ARE-Fluc cells, CellTiter-Fluor viability, 18-24 h. Potency, µM (highest dose often 46 µM), for the others: at the top dose activity change, negative = cytotoxicity, hits mostly inhibitors. 0.16% of 390,000 active. AID 504648; further: on the % scale 0 is the no-effect control and ±100 the full control effect
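A549 ARE-Fluc cells in 5% FBS OPTI-MEM, 5000 cells/well, rested 2 h then exposed to compounds in concentration-response for 18-24 h at 37 °C. Viability by CellTiter-Fluor fluorescence (Ex 405/Em 525) after 30 min; luciferase luminescence (BugLite, 15 min, RT) read afterwards.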
PINK1 expr mod – PINK1 expression modulation. PINK1 immunofluorescence, high-content cytometry, 24 h. Potency, µM (titrated, usually from 76.6 µM), for the others: at the highest dose activation (PINK1 increase), usual class: activators. 0.2% of 410,000 active; active means well fitted activation curve with a large enough effect; inconclusive means small, poorly fitted or top-dose-only effect; cell line not stated here; further: % of control where 0% means no effect; nearly all actives have a fitted effect of over 65% in size
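Stable cell line, 250 cells/well, 12 h attachment; compounds pinned at 5 concentrations, 24 h; CCCP control. Fixed with nuclear dye, primary antibodies 12 h at 10 degrees C, secondary plus cell stain; laser-scanning cytometer read.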
Nrf2 activator – activators of Nrf2 (ARE) signaling | AREc32 ARE-luciferase reporter (MCF7-derived line), luminescence, 24 h | Potency, µM (doses to about 46.1 µM), for the others: at the highest dose activation, hits mostly activators | 0.31% of 410,000 active; further: % of control where 0% means no effect; nearly all actives have a fitted effect of over 65% in size
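AREc32_Fluc, 1000 cells/well, OPTI-MEM + 5% FBS, o/n 37 deg C 5% CO2; 23 nL cpd by pin tool, 24 hr; Steady-Glo 30 min RT, luminescence.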
The depositor's hits bear a star; ? = inconclusive; . = not tested or not shown; [ ] = another dose, or the depositor's remark. Most compounds without a hit are left out; they make up all but 2.4% or so of the library. Unless noted, the call rests on the fitted dose curve; in most records, active means well fitted curve in the direction sought with a large enough effect; inconclusive means small, poorly fitted or top-dose-only effect, or another doubt; inactive means no such curve, though single readings can be large; an effect the other way counts as inactive or inconclusive. Potency means the concentration at half of the fitted maximal effect.

SMILES	Epigenetic derep	Nrf2 inh	A549 viability	PINK1 expr mod	Nrf2 activator
Cc1ccc(Cl)cc1N1CCN(C(=S)NCCc2ccccc2)CC1	0%	-10%	-6%	7%	3%
COc1ccccc1NC(=O)c1sc2nc(C)c(C(=O)Nc3ccc(C)cc3C)c(-c3ccco3)c2c1N	8.9µM*	?	11%	4%	-1%
O=C(CN1CCCC1)Nc1ccccc1C(=O)c1ccccc1	0%	2%	15%	0%	0%
CCOc1cc(Br)c(CN2C(=O)NC3(CCCCCC3)C2=O)cc1OCC	.	21µM*	?	2%	3%
Cc1cc(C(=O)Nc2ccccc2-c2nc(CNC(=O)c3cc4ccccc4cn3)c(C)o2)c(C)o1	.	.	.	-1%	.
COc1ccc(/C=C/C(=O)N2CCN(c3ccccc3)CC2)cc1S(=O)(=O)N1CCOCC1	1%	13µM*	-13%	2%	3%
Cc1ccc(NC(=O)CC(=O)c2ccc([N+](=O)[O-])cc2)cc1S(=O)(=O)Nc1cccc(Cl)c1	0%	16µM*	?	32µM*	0%
CC(C)Oc1ccccc1C1CC(=O)Nc2cc3c(cc21)OCCO3 (configuration not stated)	-2%	8.2µM*	?	16%[38.3 µM]	-1%
CN1[C@@H]2CC[C@H]1CC(OC(=O)[C@@H](CO)c1ccccc1)C2 (some centres not stated)	0%[16.9 µM]	.	.	.	.
COC(=O)c1c(NC(=O)CN2CCC3(O)CCCCC3C2c2cc(OC)ccc2OC)sc(C)c1C (configuration not stated)	-2%	18µM*	-24%	3%	3%
Cc1cccc(OC2=NS(=O)(=O)c3ccccc32)c1	.	-7%[65.3 µM]	8%[65.3 µM]	.	.
S=C1NC2=C(CCCC2=C2SCCS2)C(c2ccccc2)N1 (configuration not stated)	3%	?	1%	5%	22µM*
COCCCNC(=O)C1CCN(C(=O)c2cc3sccc3n2Cc2ccc(Cl)cc2)CC1	0%	?	-15%	-1%	1%
COc1cc2ncnc(N(C)Cc3csc(C)n3)c2cc1-c1ccc2c(c1)OCO2	.	?	0%	.	.
FC(F)(F)c1cnc2c(c1)[nH]c(=S)n2-c1ccc(Cl)cc1	.	?	-8%	40µM*	-1%
CCN1c2ccccc2NC2N=C(OC)C(c3ccccc3)C21 (configuration not stated)	0%	?	21µM*	-5%[38.3 µM]	0%
CCN(CC)CCn1c(-c2ccccc2)csc1=Nc1ccccc1	-1%	14%	2%	28µM*	11%
Cc1cc(C(=O)CSc2nc(N)cc(N)n2)c(C)n1CCc1ccc(F)cc1	0%	15µM*	-19%	0%	3%
Cc1nc2ccccc2n1CC(=O)NC(C)C1CC2CCC1C2 (configuration not stated)	-1%	5.2µM*	-17%	1%	0%
CCC(C(=O)NC1CC1)n1nc(C)c2c(C)n(-c3ccc(C)cc3)nc2c1=O (configuration not stated)	.	16µM*	-8%	-1%	3%
O=C(N/N=C/c1ccc([N+](=O)[O-])o1)c1ccncc1	0%	?	?	2%	25%
O=C(NCC1COc2ccccc2O1)c1cc(S(=O)(=O)N2CCOCC2)c(Cl)cc1Cl (configuration not stated)	.	23µM*	0%	-3%	2%
COc1ccccc1N1CCN(C(=O)C2CCCN(S(=O)(=O)c3ccc(C)cc3)C2)CC1 (configuration not stated)	.	?	4%	3%	0%
CCCc1nc2cccnc2n1C1CCN(C(=O)Cn2nccc2C)CC1	.	.	.	0%	.
COc1ccc(CCNC(=O)C(C)n2nc(C)c3sc4ccccc4c3c2=O)cc1OC (configuration not stated)	3%	14%	-10%	4%	0%
O=C(NCCCCc1ccccc1)c1cccc(NC(=O)C2CCC2)c1	.	16µM*	0%	1%	1%
CC1c2cc3c(cc2CCN1CC(=O)Nc1ccccc1)OCCCO3 (configuration not stated)	.	18µM*	-11%	0%	-1%
N#Cc1ccccc1Cn1cc(/C=C/[N+](=O)[O-])c2ccccc21	5%	?	23µM*	-3%	-3%
Cc1ccc(C)c(Nc2nn3c(=O)c4ccc(C(=O)NCCc5ccccc5)cc4nc3s2)c1	0%	?	8%	-2%	-1%
